# Shown are actives, neighbours in structure and some others; about 3.1% of the full set was active somewhere.
# GLS inhibitor: qHTS for Inhibitors of Glutaminase (GLS); GLS enzymatic activity, qHTS titration; Potency, µM (series often up to 45.5 µM), inactives show at the highest dose activity change, negative = inhibition, usual class: inhibitors; hit rate 0.21% among 410,000; AID 624170, 2012; note: potency is the fitted concentration of half-maximal effect
#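 Human kidney-isoform GLS in 45 mM KH2PO4 pH 8.2, 0.02% Tween-20, with compound, started with 1mM L-Glutamine (added stock). Glutamate oxidase/HRP/Amplex red coupled fluorescence read at start and after 30 min at RT.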
# VDR inh: Inhibitors of the vitamin D receptor (VDR): qHTS; VDR-SRC2-3 peptide fluorescence polarization, 2 h; Potency, µM, for inactives: max response, negative = inhibition, actives largely listed as inhibitors; hit rate 0.93% among 400,000; AID 504847, 2011; note: potency is the fitted concentration of half-maximal effect
#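 Fluorescence polarization assay measuring small-molecule disruption of VDR binding to the coregulator peptide SRC2-3. Compounds were pin-transferred (23 nl) into the reagent mix and incubated 2 h at room temperature before reading.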
# PLK1 PBD block: qHTS for Inhibitors of PLK1-PDB (polo-like kinase 1 - polo-box domain): Primary Screen | Serine/threonine-protein kinase PLK1 (Homo sapiens), P53350 | Plk1 PBD binding of FITC phosphopeptide, fluorescence polarization | Potency, µM, for the others: max response, negative = inhibition, hits mostly inhibitors | hit rate 2.8% among 360,000; note: potency is the fitted concentration of half-maximal effect; series mostly up to about 57 µM; nearly all actives have a fitted effect of over 65% in size
# PI4K2A block: qHTS for small molecular inhibitors of PI4K2A. activity change, negative = inhibition, % at 76.9 µM. hit rate 0.13% among 420,000. purified PI4K2A, ADP-Glo luminescence, 1 h; active compounds read low. Phosphatidylinositol 4-kinase type 2-alpha (Homo sapiens), Q9BTU6. AID 1346378, 2018; in the data active = activity change below about -50%; inconclusive = mostly about -30% to -49%;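 note: -100% = wells without enzyme as full effect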
# Target sequence (Q9BTU6 whole entry, looked up): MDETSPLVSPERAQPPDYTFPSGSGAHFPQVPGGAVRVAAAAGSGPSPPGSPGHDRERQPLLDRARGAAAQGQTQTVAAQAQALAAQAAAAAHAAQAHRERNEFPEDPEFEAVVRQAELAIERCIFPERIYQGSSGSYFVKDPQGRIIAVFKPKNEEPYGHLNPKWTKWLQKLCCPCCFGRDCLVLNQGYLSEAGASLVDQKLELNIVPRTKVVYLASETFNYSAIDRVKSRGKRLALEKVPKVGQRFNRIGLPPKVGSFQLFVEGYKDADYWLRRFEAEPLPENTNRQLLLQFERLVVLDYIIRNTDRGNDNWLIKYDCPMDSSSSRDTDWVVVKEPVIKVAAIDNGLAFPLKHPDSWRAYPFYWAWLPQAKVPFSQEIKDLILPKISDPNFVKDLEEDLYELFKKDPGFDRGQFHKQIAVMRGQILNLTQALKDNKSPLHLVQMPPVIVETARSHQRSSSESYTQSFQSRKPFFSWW
#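 In this quantitative HTS, ADP production by PI4K2A was quantified luminescently after 1 h at ambient temperature; 100 microM adenosine served as plate-quality control.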
# KAT2A inh: qHTS Assay for Inhibitors of GCN5L2 | Histone acetyltransferase KAT2A (Homo sapiens), Q92830 | GCN5L2 HAT assay, ThioGlo1 CoA-SH fluorescence | Potency, µM (titrated, usually from 58.9 µM), without a hit: at the top dose activity change, negative = inhibition, usual class: inhibitors | hit rate 0.21% among 390,000 | AID 504327, 2011; note: potency is the fitted concentration of half-maximal effect
#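 Preincubate 20nM GCN5L2 with compound 15 min, RT → add 50uM ThioGlo1 + 75uM H3(1-25) + 70uM acetyl-CoA → read fluorescence 0 and 20 min. Primary qHTS; fluorescent artifacts likely.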
# Starred values were filed as active, the others as inactive; ? = inconclusive; / = no result shown; ! = not confirmed by another sample; [ ] = dose if it differs, or a comment. Unless noted, calls come from the whole dose curve; as a rule, active = well fitted curve in the direction sought with a large enough effect; inconclusive = small, poorly fitted or top-dose-only effect, or another doubt; inactive = no such curve, though single readings can be large; an effect the other way counts as inactive or inconclusive. Unless noted, % is set by controls: 0 for no effect and ±100 for the full control effect.
SMILES,GLS inhibitor,VDR inh,PLK1 PBD block,PI4K2A block,KAT2A inh
O=c1[nH]c2ccccc2c(O)c1O,5.6µM*,7.1µM*,11µM*,-6,-16%
O=C(O)CCCn1cc(NC(=O)c2cc(F)c(F)cc2Cl)cn1,?,?,8.4µM*,-22,26%
COc1ccc(/C=C2\CC/C(=C\c3ccc(OC)c(OC)c3)C2=O)cc1OC,5%,?,-11%,1,-7%
CCCCNC(=O)c1sc(=S)n2c1[nH]c(=O)c1ccccc12,?,?,27µM*,2,-11%
COc1ccccc1NC(=S)NCc1ccc(S(N)(=O)=O)cc1,4%,-16%,-20%,1,3%
O=C(Nc1cc(F)ccc1F)C1CCN(c2nc3ccccc3n3cccc23)CC1,-6%,4%,/,0,-10%
CC1(C)CC(c2nc(-c3ccc(Br)cc3)cs2)CCS1 (centres undefined),6%,?,3.8µM*,-6,-12%
O=C(NCCC1=CCCCC1)C1CCN(S(=O)(=O)c2ccccc2[N+](=O)[O-])CC1,/,/,/,1,/
COC(=O)[C@]12C[C@H](CC(=O)NCc3ccc(OC)c(OC)c3)C(=O)N(CCC3=CCCCC3)C1=C[C@H](C1CCCC1)O[C@@H]2C,/,/,/,-3,/
CC1=NN(c2ccccc2)C(=O)/C1=C\N(O)c1ccccc1,1%,-28%,?,-14,-12%
CNc1nc(N)c([N+](=O)[O-])c(Nc2cccc(OC)c2)n1,/,/,/,1,/
CC(Sc1nc(-c2ccccc2)cc(C(F)(F)F)n1)C(=O)Nc1sc2c(c1C#N)CCC2 (centres undefined),2%,3%,24µM*,-6,-13%
COc1ccc(C(=O)/C=C/c2ccccc2)c(OC)c1,18%,-22%,-5%,2,-5%
COc1ccc(/C=C2\SC(=S)N(C(Cc3ccccc3)C(=O)O)C2=O)cc1 (centres undefined),-11%,-17%,27µM*,-5,-20%
COCCCN(C(=S)Nc1cc(Cl)cc(Cl)c1)C(C)c1ccccn1 (centres undefined),9%,?,17µM*,4,-4%
COc1cc2c(cc1OC)C(COc1ccc(F)cc1)N(C(=O)c1cccc(F)c1)CC2 (centres undefined),5%,10%,/,15,-4%
COC(=O)[C@]12C[C@H](CC(=O)N3CCSCC3)C(=O)N(Cc3ccco3)C1=C[C@H](C(C)C)O[C@@H]2C1CC1,/,/,/,-1,/
CCOc1ccccc1CNC(=O)c1ccc(NC(=O)N2CCSc3ncccc32)cc1,2%,10%,/,3,-4%
CC(C)(C)OC(=O)n1ccc2ccc(-c3ccc4cc[nH]c4c3)cc21,/,/,/,3,/
COc1ccc(C2CC(=O)N3CN(C4CCCCC4)CSC3=C2C#N)c(OC)c1 (centres undefined),11%,?,/,-15,-19%
FC(F)(F)c1ccccc1NC(=S)OC1CCC12CCC(c1ccccc1)CC2 (centres undefined),/,/,/,-5,/
COc1cc(NC(=O)c2ccc(Cl)cc2)c(OC)cc1NC(=O)CN1CCCCC1,0%,-24%,30µM*,0,-4%
O=C(CCl)Nc1c2c(nn1-c1ccccc1)CSC2,-5%,?,27µM*,34,-5%
C=CCn1c(N)c(C(=O)NCCC2=CCCCC2)sc1=S,-7%,?,7.5µM*,8,?
CC1CCN(c2ccc3c(c2)S(=O)(=O)c2cccc(C(=O)NCc4ccc(F)cc4)c2C3=O)CC1,2%,-14%,84µM*,1,-25%
SMILES,GLS inhibitor,VDR inh,PLK1 PBD block,PI4K2A block,KAT2A inh
O=C1C(=C(I)I)c2ccccc2-c2ccccc21,6%,35µM*,4.7µM*,-58*,/
Cc1nc2cc(-c3ccccc3)sc2c(=O)n1N,12%,2%,1%,-80*,-2%
Cc1cccc(C=CC(=O)c2ccccc2)c1,-11%,45µM*,-12%,17,/
Cc1ccc(S(=O)(=O)N2CCCC2C(=O)N2CCc3ccccc3C2)cc1C (centres undefined),/,/,/,3,/
CCNCc1ccccc1OCc1ccccc1,3%,-2%,?,-7,0%
COc1cc(-c2nc3ccc(Cl)cn3c2Nc2ccc3c(c2)OCCO3)ccc1O,2%,-2%,/,2,-18%
CC1CC=CC2C1C(=O)N(Cc1ccccc1)C2c1ccc2ccccc2c1 (centres undefined),/,-25%,/,/,/
O=C(NCc1cccnc1)c1ccc(Cl)c(S(=O)(=O)N2CCOCC2)c1,0%,-21%,3%,-3,-15%
FC(F)(F)c1ccccc1/C=N/n1c(COc2ccccc2)n[nH]c1=S,-7%,-14%,30µM*,1,-10%
COc1ccc(CNS(=O)(=O)c2ccc(N3CCCC3)cc2Br)cc1,-4%,?,24µM*,0,-9%
CC(C)C(=O)Nc1ccc(NC(=O)c2cccc3c(Br)cccc23)cc1,30%,?,27µM*,1,-4%
CC1CCc2c(sc3ncnc(SCC(=O)c4ccccc4)c23)C1 (centres undefined),-1%,1%,13µM*,-1,1%
O=c1c2ccccc2[nH]n1[C@@H](Cc1ccccc1)Cn1cc(-c2ccc(-c3ccccc3)cc2)nn1,/,/,/,2,/
O=C(c1ccc2c(c1)OCO2)N1CCC(Oc2cccnc2)CC1,/,/,/,0,/
O=C(COc1ccc(S(=O)(=O)NC2CCCCC2)cc1)Nc1ccc(C(F)(F)F)cc1,13%,-13%,/,0,-12%
CCCCCCCCCCCNC(=O)c1ccoc1C,8%,79µM*,?,-12,-10%
N#CC1=C(S)N(c2ccccc2)C(c2ccc(-c3ccc(Cl)c(Cl)c3)o2)NC1=O (centres undefined),-1%,56µM*,?,-3,-25%
O=C(Nc1ccnn1C1CCN(CCCC2CCCC2)CC1)c1ccccc1Cl,-10%,5%,4%,4,0%
COc1cc(/C=N/N=C2/SCC(=O)N2c2ccc(O)cc2)ccc1O,?,18µM*,3µM*,4,-3%
COc1ccccc1/C=N/NC(=O)c1ccc(-c2ccccc2)cc1,1%,6%,30µM*,-2,-5%
CCOC(=O)N1C(=O)C[C@](Sc2ccc(OC)cc2)(C(=O)N2CCOCC2)[C@H]1c1ccc(OC)cc1,/,/,/,-3,/
Cc1nc2c(C(=O)NCc3ccccc3Cl)cnn2c(C)c1Cc1ccccc1,-12%,11%,/,0,-3%
O=C(c1ccccc1)N1CCC(Oc2cccnc2)CC1,/,/,/,1,/
COc1cc(CN2CCNC(=O)C2CC(=O)N(C)CCC2CCOCC2)cc(OC)c1 (centres undefined),40%,?,27µM*,1,3%
O=c1c(C(c2ccccc2)c2c(O)sc3ccccc3c2=O)c(O)sc2ccccc12,8%,4%,-20%,-5,25µM*

# Bioassay records deposited in PubChem by National Center for Advancing Translational Sciences (NCATS).
